An excerpt weighted towards active compounds, which were near 3.7% of everything screened.
tim23-1 inh: tim23-1 yeast growth inhibition; inhibition, % at 20 µM; 1.3% of 330,000 active; S. cerevisiae tim23-1 growth, BacTiter-Glo luminescence, 24 h;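 active means growth inhibition of the mutant yeast at or above 50%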;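 further: temperature-sensitive mutant grown at 25 °C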
V-ATPase pH: yeast V-ATPase proton transport regulation by pHLuorin. 0.37% of 350,000 active. response, % at 10 µM. S. cerevisiae, pHLuorin cytosolic pH fluorescence; in the data active means response mostly above about 7.3%, no sharp cut-off; inactive means mostly below about 5.4%; further: actives read high
tim10-1 inh: tim10-1 yeast growth inhibition. inhibition, % at 20 µM. S. cerevisiae tim10-1 ts strain growth, BacTiter-Glo, 24 h. 2.2% of 330,000 active;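 active means inhibition of at least 40%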;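 further: mutant grown at 25 °C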
PfHsp90 yeast 2: inhibits growth of yeast expressing Plasmodium falciparum Hsp90. S. cerevisiae expressing PfHsp90, BacTiter-Glo ATP, 48 h; yeast lacking PDR1 and PDR3 efflux regulators. inhibition, % at 9.4 µM. 0.32% of 310,000 active. AID 504621;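 active means every replicate shows inhibition above about 80%, whatever the replicate mean, limit read from the data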
TIM10 inh: growth inhibitors of TIM10 yeast strain; S. cerevisiae TIM10 strain growth, BacTiter-Glo luminescence, 24 h; inhibition, % at 10 µM; 1.4% of 330,000 active; AID 463195;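 active means inhibition of 40% or more at the single tested concentration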;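 further: wild-type TIM10 isogenic control strain grown at permissive 25 °C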
tim10-1 confirm: confirmation of tim10-1 mutant yeast growth inhibitors. shares compounds with tim10-1 inh. S. cerevisiae tim10-1 ts strain growth, BacTiter-Glo, 24 h. inhibition, % at 20 µM. 56% of 7,400 active;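 active means inhibition of yeast growth at or above a set limit in either of two repeat tests at 20 µM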;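 further: tim10-1 mutant grown at permissive 25 °C to find synthetic lethal compounds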
TIM10 conf: TIM10 yeast growth inhibition, confirmed; shares compounds with TIM10 inh; S. cerevisiae tim10 strain growth, BacTiter-Glo luminescence, 24 h; inhibition, % at 10 µM; 63% of 4,600 active; AID 463215;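 active means inhibition of yeast growth at or above a set limit in either of two replicates at 10 µM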; further: this counterscreen used the strain with wild-type TIM10
Numbers stand for hits.

Screening COCCCNC(=S)N1CCN(c2nc(C)nc3sc4c(c23)CCCC4)CC1 returned tim23-1 inh inactive, V-ATPase pH inactive, tim10-1 inh inactive, PfHsp90 yeast 2 inactive and TIM10 inh inactive.
Screening COc1ccc(C(=O)/C=C\c2ccc(NC(=O)c3cccs3)cc2)cc1 returned tim23-1 inh inactive, V-ATPase pH inactive, tim10-1 inh 43, PfHsp90 yeast 2 inactive, TIM10 inh 48, tim10-1 confirm 31 and TIM10 conf 40.
Cc1ccc(C(c2nnnn2C2CCCCC2)N2CCc3ccccc32)cc1 (configuration not stated) was read as tim23-1 inh inactive, V-ATPase pH inactive, tim10-1 inh inactive, PfHsp90 yeast 2 inactive and TIM10 inh inactive.
`S=C(Nc1ccccn1)NC1CCCCC1` gave tim23-1 inh inactive, V-ATPase pH inactive, tim10-1 inh inactive, PfHsp90 yeast 2 inactive, TIM10 inh inactive and tim10-1 confirm inactive.
COc1cccc(Oc2cn[nH]c2-c2ccc(OCC(=O)NN)cc2O)c1 was read as tim23-1 inh inactive, V-ATPase pH inactive, tim10-1 inh inactive, PfHsp90 yeast 2 inactive and TIM10 inh inactive.
Screening COc1ccc2c(c1OC)C(=O)OC2Nc1nc(-c2cc3cc(Br)ccc3oc2=O)cs1 (configuration not stated) returned tim23-1 inh inactive, V-ATPase pH inactive, tim10-1 inh 49, PfHsp90 yeast 2 inactive, TIM10 inh 58, tim10-1 confirm 61 and TIM10 conf 71.
For Cc1ccc(C(=O)N/N=C/c2ccc([N+](=O)[O-])s2)cc1 the results were tim23-1 inh inactive, V-ATPase pH inactive, tim10-1 inh inactive, PfHsp90 yeast 2 inactive and TIM10 inh inactive.
`S=c1[nH]nc(C2CCCCC2)n1/N=C/c1cccs1` gave tim23-1 inh inactive, V-ATPase pH inactive, tim10-1 inh 43, PfHsp90 yeast 2 inactive, TIM10 inh 41, tim10-1 confirm inactive and TIM10 conf 40.
`COc1ccc2ccccc2c1/C=N/NC(=S)Nc1cc(S(=O)(=O)N2CCOCC2)ccc1N1CCOCC1` gave tim23-1 inh inactive, V-ATPase pH inactive, tim10-1 inh inactive, PfHsp90 yeast 2 inactive and TIM10 inh inactive.
For c1nc(C2CCCCC2)cc2cc3c(cc12)OCO3 the results were tim23-1 inh inactive, V-ATPase pH inactive, tim10-1 inh inactive, PfHsp90 yeast 2 inactive and TIM10 inh inactive.
Screening CC(C)[C@H](NC(=O)OC(C)(C)C)c1nnc(S(=O)(=O)Cc2c(F)cccc2Cl)o1 returned tim23-1 inh inactive, V-ATPase pH inactive, tim10-1 inh 61, PfHsp90 yeast 2 inactive, TIM10 inh 71, tim10-1 confirm 64 and TIM10 conf 64.
N/C(=N\OC(=O)N1CCOCC1)c1ccc(Br)cc1 was read as tim23-1 inh inactive, V-ATPase pH inactive, tim10-1 inh 60, PfHsp90 yeast 2 inactive, TIM10 inh 50, tim10-1 confirm 61 and TIM10 conf 41.
Cc1cccc(NC(=S)N/N=C/c2ccc([N+](=O)[O-])s2)c1 was read as tim23-1 inh inactive, V-ATPase pH inactive, tim10-1 inh inactive, PfHsp90 yeast 2 100, TIM10 inh 58 and TIM10 conf 34.
`O=C(Nc1nc2c(F)c(F)c(F)cc2s1)c1ccco1` gave tim23-1 inh inactive, V-ATPase pH inactive, tim10-1 inh inactive, PfHsp90 yeast 2 inactive and TIM10 inh inactive.
`O=C(NCc1ccco1)c1csc(Nc2ccccc2Cl)n1` gave tim23-1 inh inactive, V-ATPase pH inactive, tim10-1 inh 52, TIM10 inh 42, tim10-1 confirm 43 and TIM10 conf 30.
`O=C(NCc1cccc(Cl)c1)C1CCC(=O)N(CCCN2CCCC2=O)C1` (configuration not stated) gave tim23-1 inh inactive, V-ATPase pH inactive, tim10-1 inh inactive, PfHsp90 yeast 2 inactive and TIM10 inh inactive.
`CCOC(=O)CN1C=C(c2ccc3ccccc3n2)C(C[N+](=O)[O-])c2ccccc21` (configuration not stated) gave tim23-1 inh inactive, V-ATPase pH inactive, tim10-1 inh inactive, PfHsp90 yeast 2 inactive, TIM10 inh 57 and TIM10 conf 62.
`Cc1ccccc1C1=N/C(=C/c2cccs2)C(=O)O1` gave tim23-1 inh inactive, V-ATPase pH inactive, tim10-1 inh inactive, TIM10 inh 51 and TIM10 conf inactive.
CCc1cc(-c2n[nH]c(=S)n2Cc2ccccc2)cs1 was read as tim23-1 inh inactive, V-ATPase pH inactive, tim10-1 inh 42, PfHsp90 yeast 2 inactive, TIM10 inh 44, tim10-1 confirm inactive and TIM10 conf 41.
`Cc1ccc(C2=NN(C(=O)CCCC(=O)O)C(c3ccc4c(c3)OCO4)C2)cc1` (configuration not stated) gave tim23-1 inh inactive, V-ATPase pH inactive, tim10-1 inh inactive, PfHsp90 yeast 2 inactive and TIM10 inh inactive.
For CCOC(=O)C(=Cc1ccc(-n2ccnc2)cc1)C(=O)OCC the results were tim23-1 inh inactive, V-ATPase pH inactive, tim10-1 inh 73, PfHsp90 yeast 2 inactive, TIM10 inh 64, tim10-1 confirm 74 and TIM10 conf 69.
Screening CCOC(=O)N1CCN(C(=O)c2sc3nc(-c4ccc(F)cc4)cn3c2C)CC1 returned tim23-1 inh inactive, V-ATPase pH inactive, tim10-1 inh 56, PfHsp90 yeast 2 inactive, TIM10 inh 43, tim10-1 confirm 38 and TIM10 conf 40.
For CCOC(=O)c1ccc(N2C(=O)CC(SCC(=O)Nc3ccc(S(N)(=O)=O)cc3)C2=O)cc1 (configuration not stated) the results were tim23-1 inh inactive, V-ATPase pH inactive, tim10-1 inh 51, PfHsp90 yeast 2 inactive, TIM10 inh 41, tim10-1 confirm 45 and TIM10 conf 47.
`CCN1CCN(CC(=O)Nc2ccc(N(C)C)cc2)CC1` gave tim23-1 inh inactive, V-ATPase pH inactive, tim10-1 inh inactive, PfHsp90 yeast 2 inactive and TIM10 inh inactive.
O=C(c1ccc(Br)cc1)C(CN1CCOCC1)c1ccccc1 (configuration not stated) was read as tim23-1 inh inactive, V-ATPase pH inactive, tim10-1 inh inactive, PfHsp90 yeast 2 98, TIM10 inh 51 and TIM10 conf 60.
For O=c1cc(CSc2nnc(COc3cccc4ccccc34)o2)c2ccccc2[nH]1 the results were tim23-1 inh inactive, V-ATPase pH inactive, tim10-1 inh inactive, PfHsp90 yeast 2 inactive and TIM10 inh inactive.
O=C(Nc1ccc(OCC(F)(F)C(F)F)c(C(F)(F)F)c1)c1ccc(Cl)cc1 was read as tim23-1 inh inactive, V-ATPase pH inactive, tim10-1 inh 53, PfHsp90 yeast 2 inactive, TIM10 inh 58, tim10-1 confirm 35 and TIM10 conf inactive.
Screening Cn1nc(NC(=O)C(F)(F)F)c2ncc(-c3ccccc3)nc21 returned V-ATPase pH inactive.

Screens deposited in PubChem by several laboratories.
